Laboratory results from PubChem BioAssay (EPA / NIEHS).
Calls of active or inactive are those of the source. The calls were made as follows: active = hit-call score of the fitted dose curve at least 0.9, where 1 is the maximum; inactive = score below 0.9.

Legend:
[1] = read-out: Tissue plasminogen activator (tPA), PLAT (gene 5327); experiment: BSK_BE3C_tPA: BioMAP Diversity Plus: BE3C Assay for Tissue plasminogen activator (tPA) Biomarker Activity (AID 2283041); details: primary human bronchial epithelial cells; actives raise or lower the signal;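 also: tPA level quantified by ELISA one day after compound addition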
Method in brief: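 Primary human lung bronchial epithelial cultures receive test chemical; after 24 h, tPA is quantified by ELISA, and gain or loss of signal is fitted bidirectionally relative to DMSO baseline.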

[2] = read-out: Interleukin-8 (IL8), CXCL8 (gene 3576); experiment: BSK_CASM3C_IL8: BioMAP Diversity Plus: CASM3C Assay for Interleukin-8 (IL8) Biomarker Activity (AID 2283042); details: primary human coronary artery smooth muscle cells; actives raise or lower the signal;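 also: IL-8 protein level quantified by ELISA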
[3] = read-out: Human Leukocyte Antigen - DR isotype (HLADR), HLA-DRA (gene 3122); experiment: BSK_CASM3C_HLADR: BioMAP Diversity Plus: CASM3C Assay for Human Leukocyte Antigen - DR isotype (HLADR) Biomarker Activity (AID 2283043); details: primary human coronary artery smooth muscle cells; actives raise or lower the signal;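 also: cell-surface HLA-DR protein level quantified by ELISA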
[4] = read-out: Macrophage colony-stimulating factor (MCSF), CSF1 (gene 1435); experiment: BSK_CASM3C_MCSF: BioMAP Diversity Plus: CASM3C Assay for Macrophage colony-stimulating factor (MCSF) Biomarker Activity (AID 2283044); details: primary human coronary artery smooth muscle cells; actives raise or lower the signal;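 also: M-CSF protein amount quantified by ELISA after 24 h exposure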
[5] = read-out: Low-density lipoprotein receptor (LDLR), LDLR (gene 3949); experiment: BSK_CASM3C_LDLR: BioMAP Diversity Plus: CASM3C Assay for Low-density lipoprotein receptor (LDLR) Biomarker Activity (AID 2283045); details: primary human coronary artery smooth muscle cells; actives raise or lower the signal;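 also: LDLR protein level on the cell surface quantified by ELISA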
[6] = read-out: Monocyte Chemoattractant Protein-1 (MCP1), CCL2 (gene 6347); experiment: BSK_CASM3C_MCP1: BioMAP Diversity Plus: CASM3C Assay for Monocyte Chemoattractant Protein-1 (MCP1) Biomarker Activity (AID 2283046); details: primary human coronary artery smooth muscle cells; actives raise or lower the signal;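 also: MCP-1 level quantified by ELISA 24 h after dosing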
[7] = BSK_CASM3C_Proliferation: Cell Proliferation Assessment in the BioMAP Diversity Plus: CASM3C Assay (AID 2283047); details: primary human coronary artery smooth muscle cells;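 also: sulforhodamine B total protein stain as relative cell number at 560 nm; sub-confluent cells exposed 48 h before staining; fitted both ways against DMSO so gain or loss of cell number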
[8] = read-out: Monokine induced gamma interferon (MIG), CXCL9 (gene 4283); experiment: BSK_CASM3C_MIG: BioMAP Diversity Plus: CASM3C Assay for Monokine induced gamma interferon (MIG) Biomarker Activity (AID 2283048); details: primary human coronary artery smooth muscle cells; actives raise or lower the signal;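 also: MIG protein level measured by ELISA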
[9] = read-out: serum amyloid A (SAA), SAA1 (gene 6288); experiment: BSK_CASM3C_SAA: BioMAP Diversity Plus: CASM3C Assay for serum amyloid A (SAA) Biomarker Activity (AID 2283049); details: primary human coronary artery smooth muscle cells; actives raise or lower the signal;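 also: SAA protein level quantified by ELISA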
[10] = BSK_CASM3C_SRB: Viability Assessment in the BioMAP Diversity Plus: CASM3C Assay (AID 2283050); details: primary human coronary artery smooth muscle cells;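 also: total protein by SRB staining as cytotoxicity measure in parallel cultures; cells exposed to compound for 24 h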
[11] = read-out: Thrombomodulin, THBD (gene 7056); experiment: BSK_CASM3C_Thrombomodulin: BioMAP Diversity Plus: CASM3C Assay for Thrombomodulin Biomarker Activity (AID 2283051); details: primary human coronary artery smooth muscle cells; actives raise or lower the signal;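 also: thrombomodulin protein level measured by ELISA 24 h after dosing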
[12] = read-out: Tissue Factor, F3 (gene 2152); experiment: BSK_CASM3C_TissueFactor: BioMAP Diversity Plus: CASM3C Assay for Tissue Factor Biomarker Activity (AID 2283052); details: primary human coronary artery smooth muscle cells; actives raise or lower the signal;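 also: cell surface tissue factor protein level read by ELISA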
[13] = read-out: Interferon-gamma inducible Protein 10 (IP10), CXCL10 (gene 3627); experiment: BSK_hDFCGF_IP10: BioMAP Diversity Plus: hDFCGF Assay for Interferon-gamma inducible Protein 10 (IP10) Biomarker Activity (AID 2283053); details: primary human foreskin fibroblasts; actives raise or lower the signal
Method in brief: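 Primary foreskin fibroblasts, human; 24 h compound exposure; IP-10 by ELISA; bidirectional fit vs DMSO.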

[14] = read-out: Urokinase-type plasminogen activator receptor (uPAR), PLAUR (gene 5329); experiment: BSK_CASM3C_uPAR: BioMAP Diversity Plus: CASM3C Assay for Urokinase-type plasminogen activator receptor (uPAR) Biomarker Activity (AID 2283054); details: primary human coronary artery smooth muscle cells; actives raise or lower the signal;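 also: cell-surface uPAR protein level quantified by ELISA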
[15] = read-out: Vascular cell adhesion molecule 1 (VCAM1), VCAM1 (gene 7412); experiment: BSK_CASM3C_VCAM1: BioMAP Diversity Plus: CASM3C Assay for Vascular cell adhesion molecule 1 (VCAM1) Biomarker Activity (AID 2283055); details: primary human coronary artery smooth muscle cells; actives raise or lower the signal;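 also: VCAM-1 protein level quantified by ELISA on the cells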
[16] = read-out: Collagen III, COL3A1 (gene 1281); experiment: BSK_hDFCGF_CollagenIII: BioMAP Diversity Plus: hDFCGF Assay for Collagen III Biomarker Activity (AID 2283056); details: primary human foreskin fibroblasts; actives raise or lower the signal
Method in brief: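 Human foreskin primary fibroblasts were exposed to test chemicals for 24 h, after which collagen III was quantified by ELISA. Activity was fitted bidirectionally against DMSO as negative control and baseline.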

[17] = read-out: Epidermal growth factor receptor (EGFR), EGFR (gene 1956); experiment: BSK_hDFCGF_EGFR: BioMAP Diversity Plus: hDFCGF Assay for Epidermal growth factor receptor (EGFR) Biomarker Activity (AID 2283057); details: primary human foreskin fibroblasts; actives raise or lower the signal
Method in brief: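 hDFCGF system, primary human foreskin fibroblasts; compound 24 h; EGFR measured by ELISA; DMSO = negative control/baseline; bidirectional fitting.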

[18] = read-out: Interleukin-8 (IL8), CXCL8 (gene 3576); experiment: BSK_hDFCGF_IL8: BioMAP Diversity Plus: hDFCGF Assay for Interleukin-8 (IL8) Biomarker Activity (AID 2283058); details: primary human foreskin fibroblasts; actives raise or lower the signal
Method in brief: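 hDFCGF human dermal fibroblasts; 24 h chemical exposure; IL-8 by ELISA; bidirectional curve fit vs DMSO baseline; gain or loss of signal scored.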

[19] = read-out: Macrophage colony-stimulating factor (MCSF), CSF1 (gene 1435); experiment: BSK_hDFCGF_MCSF: BioMAP Diversity Plus: hDFCGF Assay for Macrophage colony-stimulating factor (MCSF) Biomarker Activity (AID 2283060); details: primary human foreskin fibroblasts; actives raise or lower the signal
Method in brief: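 Human foreskin primary fibroblasts were treated with test chemical for 24 h, and M-CSF was then measured by ELISA. Data were fitted bidirectionally against DMSO as the negative control and activity baseline.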

[20] = BSK_hDFCGF_Proliferation: Cell Proliferation Assessment in the BioMAP Diversity Plus: hDFCGF Assay (AID 2283059); details: primary human foreskin fibroblasts;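 also: curves fitted for both rise and fall of signal versus DMSO baseline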
Method in brief: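 This proliferation readout used SRB total-protein staining of human foreskin fibroblasts […], normalized to DMSO with bidirectional curve fitting.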

Measured: AC50

Cc1ccc([N+](=O)[O-])cc1
not listed: [20]
inactive: all other assays above

Clc1ccc(C(c2ccc(Cl)cc2)C(Cl)Cl)cc1
active: [3] 25.2 µM | [4] 15.2 µM | [5] 5.11 µM | [6] 32.1 µM | [7] 32.1 µM | [11] 24.1 µM | [12] 26.4 µM | [13] 9.7 µM | [14] 36.7 µM | [16] 5.06 µM | [18] 12.2 µM | [19] 7.94 µM
inactive: [1] | [2] | [8] | [9] | [10] | [15] | [17]

N#CC(Br)Br
not listed: [20]
inactive: all other assays above

COc1cc(C=O)cc2c1[C@H](COC(N)=O)[C@]1(OC(C)=O)ON2C[C@H]2[C@@H]1N2C(C)=O
active: [2] 3.6 µM | [3] 1.18 µM | [4] 1.3 µM | [5] 3.91 µM | [6] 4.5 µM | [7] 0.485 µM | [8] 3.59 µM | [9] 4.54 µM | [10] 3.7 µM | [11] 0.224 µM | [12] 4.87 µM | [13] 1.19 µM | [14] 2.21 µM | [15] 4.5 µM | [16] 0.788 µM | [17] 0.0312 µM | [18] 2.73 µM | [20] 0.0312 µM | [19] 1.08 µM

[O-][Cl+]O
not listed: [1]
inactive: all other assays above

Cc1cc(N=Nc2ccccc2C)ccc1N
active: [7] 23.6 µM | [11] 10.7 µM | [13] 29.9 µM | [16] 20 µM | [19] 28.3 µM
not listed: [20]
inactive: all other assays above

Nc1ccc(Oc2ccc(N)cc2)cc1
not listed: [20]
inactive: all other assays above
